The whole screen tested about 310,000 compounds, of which about 14,000 (4.5%) showed an effect of 50% or more. Effects have a minus sign here. This excerpt belongs to a sample that is enriched for strong results.
Each compound was assayed against human ether-à-go-go-related gene (hERG) potassium channel (human, UniProt Q12809) (assay: primary screen, population patch clamp on CHO cells stably expressing hERG; higher = less effect of the substance).
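Further: peak tail current of the secondary pulse compared with the same well before compound.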

Sequence of human ether-à-go-go-related gene (hERG) potassium channel (Q12809 whole entry, looked up): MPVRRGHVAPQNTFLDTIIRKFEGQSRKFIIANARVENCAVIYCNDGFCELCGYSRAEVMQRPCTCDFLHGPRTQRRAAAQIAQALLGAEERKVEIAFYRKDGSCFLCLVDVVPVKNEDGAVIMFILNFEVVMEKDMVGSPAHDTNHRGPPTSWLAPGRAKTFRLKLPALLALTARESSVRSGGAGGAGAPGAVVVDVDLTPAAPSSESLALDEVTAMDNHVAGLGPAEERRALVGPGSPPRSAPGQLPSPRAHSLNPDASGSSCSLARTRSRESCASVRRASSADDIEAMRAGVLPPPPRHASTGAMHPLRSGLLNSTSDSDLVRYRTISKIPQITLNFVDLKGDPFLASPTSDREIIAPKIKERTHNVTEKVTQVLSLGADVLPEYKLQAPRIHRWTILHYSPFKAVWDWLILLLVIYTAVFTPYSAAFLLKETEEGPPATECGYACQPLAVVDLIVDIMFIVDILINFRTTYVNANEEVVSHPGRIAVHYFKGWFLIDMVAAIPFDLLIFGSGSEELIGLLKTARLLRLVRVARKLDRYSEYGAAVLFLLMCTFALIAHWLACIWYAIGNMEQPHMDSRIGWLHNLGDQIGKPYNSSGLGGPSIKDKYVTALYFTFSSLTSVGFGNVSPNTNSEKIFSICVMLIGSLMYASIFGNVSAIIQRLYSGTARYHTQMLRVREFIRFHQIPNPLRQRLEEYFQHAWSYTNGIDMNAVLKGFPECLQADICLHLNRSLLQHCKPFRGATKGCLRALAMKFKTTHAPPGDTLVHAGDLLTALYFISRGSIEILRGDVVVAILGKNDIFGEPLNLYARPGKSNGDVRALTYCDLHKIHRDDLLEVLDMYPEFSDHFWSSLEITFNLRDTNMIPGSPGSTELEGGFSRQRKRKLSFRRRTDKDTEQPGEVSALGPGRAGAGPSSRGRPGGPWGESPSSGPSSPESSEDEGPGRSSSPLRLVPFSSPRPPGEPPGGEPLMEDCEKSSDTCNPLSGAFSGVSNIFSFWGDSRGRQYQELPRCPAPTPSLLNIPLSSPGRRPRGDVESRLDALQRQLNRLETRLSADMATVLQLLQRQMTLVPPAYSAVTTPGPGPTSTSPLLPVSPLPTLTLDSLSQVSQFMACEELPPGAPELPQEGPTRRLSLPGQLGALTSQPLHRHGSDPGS

SMILES	hERG current change (%, negative = inhibition) at 10uM
C/C(=N\Nc1cccc(C(=O)O)c1)c1cc2ccccc2o1	9.54%
COc1ccc(CCN(C)C(=O)CNC(=O)Cc2cccc3ccccc23)cc1OC	-1.9%
Cc1ccc(OC(=O)c2cncc(Br)c2)c(C)c1	16%
COc1ccc(CN2CCNC(=O)C2CC(=O)NCCCC2CCCC2)c(C)c1C (stereo not shown)	5.39%
Cc1ccccc1NC(=O)CSc1nnc2ccc(-c3ccncc3)nn12	-69.5%
CC(=O)Nc1ccc(S(=O)(=O)NCCc2c[nH]c3ccc(C)cc23)cc1	26.2%
Cc1ccc(OCCCCN2CCCCC2)c(C)c1	-24.6%
Cl.c1ccc2c3c([nH]c2c1)C1(CCCCC1)NCC3	2.11%
CCOC(=O)c1ccccc1NC(=O)c1ccc(NS(C)(=O)=O)cc1	-54.7%
Cc1ccc(-c2cc(C(=O)N/N=C/c3ccc(F)cc3)n[nH]2)o1	4.98%
C=CCn1c(NCc2ccc(OC)cc2O)nc2ccccc21	-23.1%
O=C(Nc1ccccc1C(=O)O)c1ccc(NC(=O)c2ccc(Br)o2)cc1	11.7%
N#Cc1ccc(N2CCN(c3ccc(F)cc3)CC2)cc1	-16.9%
CC(C(=O)N1CCc2ccccc21)N1CCN(Cc2ccccc2)CC1 (stereo not shown)	-34%
O=C(NCC1CCCO1)c1ccccc1-c1nc(-c2ccc(F)cc2)no1 (stereo not shown)	-31.1%
CC1CCCN(CCC(=O)Nc2ccc3c(c2)CCC3)C1.Cl (stereo not shown)	-33.5%
Cl.O=C1[C@H]2CCCC[C@H]2C(=O)N1CCCCN1CCN(c2nsc3ccccc23)CC1	-74.3%
CC(=O)c1cccc(NC(=O)CCCNC(=O)c2ccc(Cl)cc2)c1	2.99%
Cc1ccc(OCCCN2CCOCC2)c([N+](=O)[O-])c1.O=C(O)C(=O)O	-12%
CCN(CCO)Cc1cn[nH]c1-c1ccc(C)c(C)c1	9.28%
Cc1ccc(Nc2nnc(SCC(=O)Nc3ncc(S(=O)(=O)c4ccc([N+](=O)[O-])cc4)s3)s2)cc1	-14.5%
O=[N+]([O-])c1ccc(C(=S)N2CCC(Cc3ccccc3)CC2)cc1	-32.4%

SMILES	hERG current change (%, negative = inhibition) at 10uM
CCN1CCN(C(C)C(=O)Nc2c(C)n(C)n(-c3ccccc3)c2=O)CC1.O=C(O)C(=O)O (stereo not shown)	18.6%
COC(CNC(=O)c1ccc2c(c1)ncn2-c1cc(C)cc(C)c1)OC	-22.5%
OC(CN1CCc2ccccc2C1)c1ccccc1 (stereo not shown)	-9.09%
O=C(COC(=O)c1ccccc1Oc1ccccc1)NCc1ccco1	-19.1%
O=C(c1ccco1)N1CCN(C(=O)c2ccc(-c3ccc(Cl)cc3)o2)CC1	-78.8%
Cc1cc(NC(=O)NC(=O)c2ccccc2)no1	23.1%
CCCCCCCCN=Cc1c(O)[nH]c(=O)[nH]c1=O	4.9%
COc1ccc(/C=N\NC(=O)c2ccccc2F)cc1COc1ccc(F)cc1F	11.7%
COc1ccc(C(CCN2CCN(c3ccccc3)CC2)c2c(O)cc(OC)cc2OC)cc1 (stereo not shown)	-30.5%
O=C(O)CCCNc1cc(N2CCN(C(=O)c3ccco3)CC2)c2noc3c2c1C(=O)c1ccccc1-3	19%
COC(=O)C[C@](O)(CCCC(C)(C)O)C(=O)O[C@@H]1C(OC)=C[C@]23CCCN2CCc2cc4c(cc2[C@H]13)OCO4	10.4%
COCCn1c(=N)c(S(=O)(=O)c2ccc(F)cc2)cc2c(=O)n3ccccc3nc21	-25.5%
COc1ccc(NC(=O)/C=C/c2ccccc2[N+](=O)[O-])c(OC)c1	4.66%
Cc1cc(C)nc(Nc2nc(-c3ccccc3)cs2)n1	16.4%
CC#CC(=O)N1CCC(CO)(CCc2ccccc2)CC1	1.33%
O=C(NCc1ccco1)c1cc2cc3ccc(Cl)cc3nc2o1	4.32%
CCN(CC(=O)NCc1cccs1)C(=O)/C=C/c1cccc(Br)c1	-66.8%
CC(C)C(NC(=O)/C=C/c1ccc(F)cc1)C(C)C	16.1%
CCCCN(CC)S(=O)(=O)c1ccc(C(=O)N(CCCN(C)C)c2nc3cc(C)cc(C)c3s2)cc1.Cl	-73%
CC(=O)c1ccc(N2C(=O)C3C4C=CC(CC4)C3C2=O)cc1 (stereo not shown)	13.6%
CCN1CCCC1CN(Cc1cc2ccc(C)cc2[nH]c1=O)C(=S)Nc1cccc(OC)c1 (stereo not shown)	-70.7%
O=C(c1ccccc1[N+](=O)[O-])N1CCCN(C(=O)c2ccccc2[N+](=O)[O-])CC1	-14.8%

SMILES	hERG current change (%, negative = inhibition) at 10uM
N#Cc1ccc(CN2CCN(C(=O)c3cccc(S(=O)(=O)N4CCCCCC4)c3)CC2)cc1	-75.8%
Cc1ccccc1-c1nc(CN2CCC(C(=O)NC3CCN(Cc4ccccc4)CC3)CC2)c(C)o1	-43%
COc1cc(C(C)=O)ccc1OCCN1CCC(Cc2ccccc2)CC1.O=C(O)C(=O)O	-91%
O=C1CCCC2=C1C(c1cccnc1)Nc1ccccc1N2 (stereo not shown)	5.41%
O=C(NCCc1cccc(Cl)c1)C1CCC(=O)N(Cc2ccc(Cl)cc2)C1 (stereo not shown)	-52.3%
COc1cccc(OCC(O)CN2CCOCC2)c1.Cl (stereo not shown)	18.7%
CCOc1ncccc1C(=O)OCC(=O)Nc1cc(S(=O)(=O)N(CC)CC)ccc1C	-42.8%
CCOC(=O)N1CCN(C(=O)c2ccc(Cn3c(=S)[nH]c4ccc(Br)cc4c3=O)cc2)CC1	13.3%
O=C(NCCc1ccccc1)C1CCN(S(=O)(=O)c2cccnc2)CC1	12.9%
O=C(CCS(=O)(=O)c1ccc(Br)cc1)NC1CCCC1	11.6%
O=C(COC(=O)/C=C/c1ccc(Cl)cc1)NC1CCCCCC1	-1.22%
CC1=NNC(=O)C1CCC(=O)N/N=C/C=C/c1ccccc1 (stereo not shown)	1.22%
O=C1C2CCCN2C(c2ccc(Cl)c(Cl)c2)N1c1ccccn1 (stereo not shown)	-10%
COCCCNCC1C(Oc2ccc(Cl)cc2)C(=O)N1c1ccccc1C (stereo not shown)	-8.54%
CC(Oc1ccc(C#N)cc1)C(=O)c1ccc(F)c(F)c1 (stereo not shown)	-51.6%
COc1ccc(OC)c(NC(=O)CSc2ccc3nnc(-c4cccnc4)n3n2)c1	-61.1%
COc1ccc(/C=C2/C(=O)NC(=S)N(C3CC3)C2=O)cc1CN1C(=O)c2ccccc2C1=O	-8.62%
CC(=O)N1CCN(CCN=Cc2c(O)n(-c3ccc(F)cc3)c(=S)[nH]c2=O)CC1	22.1%
Cc1ccc(S(=O)(=O)NC(C)(C)CSc2ncccn2)cc1	-4.42%
COc1ccc(S(=O)(=O)NCC(c2ccc(F)cc2)N2CCN(C)CC2)cc1 (stereo not shown)	-36.4%
Fc1cccc(CNC2CCN(CCc3ccccc3)CC2)c1	-42.8%
C=CCn1c(SCc2cc(=O)n3ccsc3n2)nc2scc(C3CC3)c2c1=O	-9.75%

SMILES	hERG current change (%, negative = inhibition) at 10uM
O=c1c2c3c(sc2nc2n1N=C(c1cccs1)CS2)CCCC3	5.12%
CCOCCCNC(=O)c1cc(Sc2ccc(C)cc2)nc2ccccc12	-19.3%
COc1cccc(-n2c(SCC(N)=O)nc3c([nH]c4ccccc43)c2=O)c1	-0.054%
OC(CN1CCOCC1)Cn1c2ccccc2c2ccccc21 (stereo not shown)	2.42%
CCOC(=O)c1cc(-c2ccncc2)nc2c1c(C)nn2C	-14.8%
O=C(c1ccc(Cl)cc1)C1CCCN(Cc2ccc(Oc3ncccn3)cc2)C1 (stereo not shown)	-72.9%
CCCCCCCNC(=O)C1(CC2CC(c3ccc(Cl)cc3)=NO2)CCN(C(=O)CCCCCBr)CC1 (stereo not shown)	-79%
COc1cc(CN2CCCC(N3CCN(c4ccccc4C)CC3)C2)ccc1O (stereo not shown)	-27%
CCNc1nc(NCC)nc(Oc2ccc(C(=O)OC)cc2)n1	-5.78%
COc1ccc(N(C(C)=O)S(=O)(=O)c2cccs2)cc1	7.03%
CCC(=O)Nc1ccc(OCC2CCCO2)cc1 (stereo not shown)	7.08%
CCN(CC)CCn1c(=S)[nH]c2cc(C(=O)N3CC(C)CC(C)C3)ccc2c1=O (stereo not shown)	-14.7%
CS(=O)(=O)Nc1ccc(C(=O)NCCSCc2c(F)cccc2Cl)cc1	-57.7%
COc1ccc(C(=O)c2c[nH]c(C(=O)NCc3cccnc3)c2)cc1	-12.7%
Cc1cc(C)nc(N2CCCC(C(=O)NCc3ccc4c(c3)OCO4)C2)n1 (stereo not shown)	20.9%
CCN1CCN(c2nc(Nc3ccc(OC)cc3)nc(N)c2[N+](=O)[O-])CC1	-32.2%
COc1ccc(OCC(=O)Nc2ccccc2O)cc1	-12.5%
C[C@]12CC[C@@H](O)C[C@H]1CC[C@@H]1[C@@H]2CC[C@]2(C)C(=O)CC[C@@H]12	-3.43%
O=C(Nc1cc(S(=O)(=O)N2CCOCC2)ccc1N1CCCC1)c1ccc(F)cc1	-82.3%
CC(C)[C@H]1CN=C2N(C[C@H](C)NC(=O)CCC3CCCCC3)[C@H](Cc3ccc(O)cc3)CN21	-59.7%
CCN(C(=O)c1cccs1)c1nc(-c2ccc(OC)cc2)cs1	23.1%
O=C(Nc1ccccc1Cl)c1cc(S(=O)(=O)N2CCOCC2)cs1	-9.07%
